Measured values as given in ChEMBL document CHEMBL1157539, “Thousands of chemical starting points for antimalarial lead identification” (Nature, 2010).

Columns and labels:
Type in all cases: functional
Plasmodium falciparum [1] = experiment: GSK_TCMDC: Inhibition of Plasmodium falciparum 3D7 in whole red blood cells, using parasite LDH activity as an index of growth. Test compounds present at 2uM
Plasmodium falciparum [2] = experiment: GSK_TCMDC: Inhibition of Plasmodium falciparum Dd2 in whole red blood cells, using parasite LDH activity as an index of growth. Test compounds present at 2uM
HepG2 = experiment: GSK_TCMDC: Percent inhibition of human HepG2 cell line. Test compounds present at 10uM.

| Compound | Inhibition (Plasmodium falciparum [1]) [%] | Inhibition (Plasmodium falciparum [2]) [%] | Inhibition (HepG2) [%] |
| --- | --- | --- | --- |
| Cc1c(C(=O)C2CC2CN2CCC(N3CCCC3)CC2)sc2ccccc12 (stereo not given) | 94 | 9 | 16 |
| CCCCCc1cnc2nc(N)nc(N)c2c1.O=S(=O)(O)CCO | 82 | 6 | 72 |
| Cc1ccc(NC(=O)NC2CCN(CCCCCNC(=O)/C=C/c3ccc(Cl)c(Cl)c3)CC2)cc1C | 100 | 25 | 36 |
| COc1ccc(-c2nc(NC(=O)COc3ccc(C(C)=O)cc3)sc2C)cc1 | 98 | 58 | 0 |
| Cc1noc(C)c1-c1cccc(CNCc2cccc(-c3ccc(-c4nc5cccc(C)c5[nH]4)s3)c2)c1.O=C(O)C(F)(F)F | 100 | 75 | 22 |
| Nc1cccc(-c2ccc3ccnc(N)c3c2)c1 | 91 | 66 | 30 |
| CN(C)CCOc1ccc(-c2cc(-c3ccncc3)c(-c3ccc(Cl)c(O)c3)[nH]2)cc1.Cl | 98 | 100 | 25 |
| CCCCCCn1c(Sc2ccc(C#N)c([N+](=O)[O-])c2)nnc1-c1cccs1 | 97 | 60 | 26 |
| CCCNCc1ccc(-c2ccc(CN(CCOC)C(=O)CCC(=O)c3ccc(OC)c(F)c3)cc2)nc1.O=C(O)C(F)(F)F | 100 | 47 | 13 |
| CCN(CCCN1CCCCC1)c1cc(C)nc(Nc2ccc(C)cc2C)n1.O=C(O)C(F)(F)F | 91 | 35 | 33 |
| Cc1cc(NCCc2ccccc2)nc(NC(=N)Nc2ccccc2Cl)n1 | 100 | 7 | 20 |
| O=C(/C=C/c1ccc(Cl)cc1)NCCCCCN1CCN(C(=O)C=Cc2ccc(Cl)c(Cl)c2)CC1.O=C(O)C(F)(F)F | 92 | 0 | 30 |
| CCOC(=O)c1c(CSc2ccccc2)oc2cc(CN(C)C)c(O)c(Cl)c12 | 99 | 70 | 12 |
| CCC(CC)CN1C(=O)C(C)(c2ccccc2)N=C1N.O=C(O)C(F)(F)F (stereo not given) | 84 | 11 | 1 |
| Cc1ccccc1C1CCN(C2CCC(NC(=O)c3cc4cc(Cl)ccc4o3)CC2)CC1 (stereo not given) | 89 | 30 | 22 |
| Cc1cc(O)nc(NC#N)n1 | 99 | 3 | 8 |
| CCOc1ccc2c(=NN=Cc3ccccc3OC)cc(C)[nH]c2c1 | 99 | 93 | 11 |
| Cc1ccc2nc(C)cc(N/N=C/c3ccc([N+](=O)[O-])cc3)c2c1 | 100 | 15 | 10 |
| Cn1nccc1C(=O)NCCNCc1cccc(-c2ccc(-c3nc4ccccc4[nH]3)s2)c1.O=C(O)C(F)(F)F | 100 | 94 | 22 |
| CCc1c(C)nc(-n2nc(C)cc2NC(=O)C2c3ccccc3Oc3ccccc32)[nH]c1=O | 89 | 80 | 37 |

| Compound | Inhibition (Plasmodium falciparum [1]) [%] | Inhibition (Plasmodium falciparum [2]) [%] | Inhibition (HepG2) [%] |
| --- | --- | --- | --- |
| O=C(/C=C/c1ccc(Cl)c(Cl)c1)NCCCCCN1CCC(NC(=O)Nc2ccc(Br)cc2)CC1 | 100 | 7 | 36 |
| CC(C)c1ccc(NC(=O)c2cccc(CN3CCCN(Cc4cccc(O)c4)CC3)c2)cc1.O=C(O)C(F)(F)F | 97 | 33 | 25 |
| Fc1ccc2[nH]c(-c3cccc(-c4cccc(CNCc5ccccc5)c4)c3)nc2c1.O=C(O)C(F)(F)F | 100 | 52 | 24 |
| COCCN(C)c1ccc(C(=O)Nc2ccccc2)cc1NS(=O)(=O)Cc1ccccc1.O=C(O)C(F)(F)F | 92 | 47 | 2 |
| Fc1ccc2[nH]c(-c3ccc(-c4ccc(CN5CCCCC5)cc4)s3)nc2c1.O=C(O)C(F)(F)F | 92 | 100 | 42 |
| COc1ccc(-c2cccc(NC(=O)c3ccc(C#N)cc3)c2)cc1CN1CCCN(C)CC1.O=C(O)C(F)(F)F | 100 | 89 | 22 |
| c1cc(CNc2ncc(-c3ccsc3)c(-c3nccs3)n2)ccn1 | 89 | 81 | 18 |
| CC(C)CCN1CCC(Oc2ccc(NC(=O)c3ccsc3)cc2Cl)CC1.O=C(O)C(F)(F)F | 89 | 81 | 19 |
| O=C(NCCCCN1CCN(c2cccc3c2OCCO3)CC1)c1ccc(NC(=O)c2cc(Cl)cc(Cl)c2)cc1 | 100 | 89 | 21 |
| Cl.N#Cc1ccc2c(c1)CCN(CCC1CCC(NC(=O)c3cc4ccc(Cl)cc4[nH]3)CC1)C2 (stereo not given) | 100 | 0 | 5 |
| N#Cc1ccc(N2CCN(Cc3cccc(-c4ccc(-c5nc6cc(C(F)(F)F)ccc6[nH]5)s4)c3)CC2)nc1.O=C(O)C(F)(F)F | 96 | 52 | 31 |
| CC(=O)NCCNc1nccc(N2CCc3ncnc(Nc4ccc(OCc5cccc(F)c5)c(Cl)c4)c3C2)n1 | 100 | 100 | 10 |
| O=C(O)C(F)(F)F.O=C(c1ccccc1)N(Cc1ccccc1-c1ccc(CNCCc2ccccc2)cc1)C1CCN(Cc2ccccc2)CC1 | 95 | 69 | 95 |
| O=C(Nc1cc(F)cc(-c2cccnc2)c1)c1ccc2c(=O)n(Cc3ccccc3)cnc2c1 | 98 | 11 | 7 |
| CC[C@H]1CN(CCCC(=O)c2ccccc2)CC[C@H]1CCCc1ccnc2ccc(OC(=O)c3ccccc3)cc12.O=C(O)C(=O)O | 83 | 68 | 28 |
| Cc1cnc(NCC2CCCCC2)nc1N[C@@H](CC(C)C)C(=O)Nc1ccccc1.O=C(O)C(F)(F)F | 96 | 55 | 12 |
| COc1ccc2nccc([C@@H](O)CN3CCC(NC(=O)C(=Cc4ccc(C#N)cc4)c4ccc(-c5ccccc5)cc4)CC3)c2c1 | 100 | 84 | 5 |
| CCN1CCN(C(=O)NC(C(=O)N(C)Cc2ccc(-c3ccc(C(F)(F)F)cc3)cc2)c2cccs2)C(=O)C1=O (stereo not given) | 99 | 95 | 0 |
| CN1CCC(c2csc3ccc(NC(=O)Nc4ccc(-c5ccncc5)c5ccccc45)cc23)CC1 | 98 | 71 | 8 |
| CC(=O)Nc1cccc(CNCc2ccc(-c3cnc(N4CCCC(C)(C)C4)nc3)cc2)c1.O=CO | 93 | 75 | 10 |

| Compound | Inhibition (Plasmodium falciparum [1]) [%] | Inhibition (Plasmodium falciparum [2]) [%] | Inhibition (HepG2) [%] |
| --- | --- | --- | --- |
| COCCNCc1nc(-c2ccc3c(Nc4ccc(F)c(O)c4)ccnc3c2)cs1 | 100 | 99 | 0 |
| O=C(Nc1cc(Cl)cc(Cl)c1)Nc1ccccc1C(=O)NC1CCCCC1 | 100 | 100 | 12 |
| Cc1cccn2c(=O)c3cc(C(=O)NC(C)c4ccccc4)c(=N)n(CCN4CCOCC4)c3nc12 (stereo not given) | 100 | 5 | 6 |
| CN(C)CCCN(C)C(=O)c1cc2cc(-c3ccccc3)ccc2n1S(=O)(=O)c1ccccc1.Cl | 98 | 66 | 29 |
| CC(=O)Nc1ccc(OCCCCN(Cc2ccccc2C(F)(F)F)c2ccc(C(F)(F)F)c(C#N)c2)c(Cl)c1 | 96 | 96 | 14 |
| CNC(=O)c1ccccc1Nc1nc(Nc2ccc(CCN3CCN(C)CC3)cc2)ncc1Cl.Cl | 97 | 98 | 76 |
| CCCNS(=O)(=O)c1ccc(NC(=O)C(C)Oc2ccc([N+](=O)[O-])cc2)cc1 (stereo not given) | 100 | 37 | 3 |
| Cc1cc([N+](=O)[O-])ccc1N1CCN(CCCCNC(=O)c2ccc(NC(=O)c3ccc(Cl)cc3)cc2)CC1 | 92 | 0 | 33 |
| O=C(Nc1cccc(Oc2ccccc2)c1)N[C@H]1CCN(Cc2ccc(OCCCN3CCCCC3)cc2)C1 | 100 | 70 | 94 |
| COc1ccc(CNCc2ccc(F)cc2)cc1-c1cccc(S(=O)(=O)NCCN2CCCC2)c1.O=C(O)C(F)(F)F | 100 | 54 | 43 |
| COc1cc(CN=C(S)NN=C(C)c2ccccn2)cc(OC)c1OC | 99 | 92 | 45 |
| O=C(COc1ccc(Cl)c(Cl)c1)NCCCCCN1CCCN(C(=O)Nc2cc(Cl)cc(Cl)c2)CC1.O=C(O)C(F)(F)F | 89 | 1 | 44 |
| O=C(Nc1ccc(-c2csc(-c3nc4ccccc4[nH]3)c2)cc1)Nc1ccc(F)c(F)c1F | 100 | 64 | 67 |
| CN1CCN(CCCN(Cc2ccc(-c3cccc(CNC4CCCC4)c3)cc2)C(=O)/C=C/c2ccccc2)CC1.O=C(O)C(F)(F)F | 100 | 87 | 36 |
| Cc1nccn1Cc1cc(C(C)(C)C)c(O)c(C(C)(C)C)c1 | 99 | 0 | 8 |
| CN1CCCc2cc(NC(=O)C=Cc3ccc(-c4ccc(F)cc4F)o3)ccc2C1.O=C(O)C(F)(F)F | 90 | 27 | 5 |
| CC1CCN(CC[C@H]2CCCN2S(=O)(=O)c2cccc(NC(=O)c3cc4ccccc4s3)c2)CC1 | 97 | 41 | 28 |
| CC(CN(C)C)C(=O)Nc1ccc(-c2ccc(-c3nc4cc(F)ccc4[nH]3)cc2)cc1 (stereo not given) | 100 | 95 | 14 |
| CCCc1cc(Cc2cnc(N)nc2N)cc(CCC)c1OC.Cl | 92 | 1 | 18 |
| COc1ccc2c(=NN=Cc3ccccc3Cl)cc(C)[nH]c2c1 | 100 | 99 | 5 |
